{
  "source": "PubChem BioAssay AID540256",
  "about": "(National Center for Advancing Translational Sciences (NCATS), 2011)",
  "note": "Among all 300,000 compounds or so, about 3,700 (1.2%) were called active. Roughly 20% stayed inconclusive and do not appear here. This is one part of a sample in which actives are shown more often than they occur. Calls come from the whole dose curve; tested in HEK293 cells. % is set by controls: 0 for no effect and ±100 for the full control effect; potency is the fitted concentration of half-maximal effect.",
  "data": [
    {"assay": "qHTS for Inhibitors of binding or entry into cells for Lassa Virus; note: nearly all actives have a fitted effect of over 50% in size", "settings": "Lassa virus pseudotype entry inhibition, cell reporter; series mostly up to 37.9 µM; activity change, negative = inhibition: at the top concentration", "values": [
      {"smiles": "O=C(Nc1c(Br)cc2c(c1Br)Cc1ccccc1-2)C(F)(F)F", "activity change, negative = inhibition": "-2.97% [at 46.1 µM] (inactive)"},
      {"smiles": "Cc1ccc(-n2cnc3cc(C(=O)NCCC4=CCCCC4)ccc32)cc1Cl", "activity change, negative = inhibition": "12.8% [at 46.1 µM] (inactive)"},
      {"smiles": "COCCN(C(=O)C(C)N1C(=O)c2ccccc2C1=O)c1c(N)n(CC(C)C)c(=O)[nH]c1=O", "note": "(stereo unspecified)", "activity change, negative = inhibition": "10.8% (inactive)"},
      {"smiles": "COc1ccc(N2CCN(CCNC(=O)Nc3cc(Cl)ccc3Cl)CC2)cc1", "activity change, negative = inhibition": "15.1% [at 46.1 µM] (inactive)"},
      {"smiles": "CCOc1ccccc1CNC(=O)c1cnc2c(-c3ccc(OCC)c(OCC)c3)c(C)nn2c1C", "activity change, negative = inhibition": "-2.1% [at 46.1 µM] (inactive)"},
      {"smiles": "O=C(Cc1ccc(S(=O)(=O)N2CCOCC2)s1)Nc1ccc(Br)c(C(F)(F)F)c1", "activity change, negative = inhibition": "-16.6% (inactive)"},
      {"smiles": "CCCCN1C(=O)c2[nH]nc(-c3ccccc3O)c2C1c1cccc(OCc2ccccc2)c1", "note": "(stereo unspecified)", "Potency": "1.58 µM (active)"},
      {"smiles": "COc1ccc(N=C2C=CC(=O)O2)cc1", "activity change, negative = inhibition": "9.08% [at 46.1 µM] (inactive)"},
      {"smiles": "O=C(Cc1c(Cl)cccc1Cl)NC1CC1", "activity change, negative = inhibition": "16.2% [at 46.1 µM] (inactive)"},
      {"smiles": "Cc1cc(S(=O)(=O)N2CCOCC2)ccc1OCC(=O)N1CCOCC1", "activity change, negative = inhibition": "-0.783% (inactive)"},
      {"smiles": "CC(=O)c1cccc(OCC(=O)OCC(=O)Nc2cc(S(=O)(=O)N3CCCCC3)ccc2C)c1", "activity change, negative = inhibition": "-1.54% (inactive)"},
      {"smiles": "CC(NC(=O)c1ccccc1)C(=O)OCC(=O)Nc1cccc(S(=O)(=O)N2CCCC2)c1", "note": "(stereo unspecified)", "activity change, negative = inhibition": "-1.7% (inactive)"},
      {"smiles": "COc1ccc(/C=C2\\CCCC3C2=NN(C(=O)c2scnc2C)C3c2ccc(OC)cc2)cc1", "note": "(stereo unspecified)", "Potency": "1.03 µM (active)"},
      {"smiles": "O=C1c2ccccc2C(=O)N1CCCCCCN1C(=O)c2ccccc2C1=O", "activity change, negative = inhibition": "0% [at 46.1 µM] (inactive)"},
      {"smiles": "Cc1cccc(Cn2c(N3CCN(c4ccccc4)CC3)nc3c2c(=O)n(C)c(=O)n3C)c1", "Potency": "5.8 µM (active)"},
      {"smiles": "O=C(COC(=O)c1n[nH]c2ccccc12)Nc1ccccc1Br", "activity change, negative = inhibition": "3.48% (inactive)"},
      {"smiles": "Cn1c2ccccc2c2c(C(=O)N3CCN(c4ccc(F)cc4)CC3)cn(C3CCCC3)c(=O)c21", "Potency": "10 µM (active)"},
      {"smiles": "CCc1cc(C(N)=O)c(NC(=O)c2ccc(OC)cc2)s1", "activity change, negative = inhibition": "3.32% (inactive)"},
      {"smiles": "Cn1c(N)c(C(=O)COC(=O)c2cccc(S(=O)(=O)N3CCOCC3)c2)c(=O)n(C)c1=O", "activity change, negative = inhibition": "-0.757% (inactive)"},
      {"smiles": "COc1ccc(N(CC(=O)Nc2cc(OC)cc(OC)c2)S(=O)(=O)c2c(C)n[nH]c2C)cc1", "activity change, negative = inhibition": "-22.8% [at 46.1 µM] (inactive)"},
      {"smiles": "O=C(c1c(Cl)nc2sccn12)N1CCCc2ccccc21", "activity change, negative = inhibition": "13% (inactive)"},
      {"smiles": "O=S(=O)(O)c1cc2onnc2c2ccccc12", "activity change, negative = inhibition": "1.68% [at 46.1 µM] (inactive)"},
      {"smiles": "O=C(c1ccc(F)c(S(=O)(=O)N2CCOCC2)c1)N(CCc1ccccc1)Cc1ccccc1", "activity change, negative = inhibition": "-2.24% (inactive)"},
      {"smiles": "CC(C)(C)c1ccc(C(=O)NCCn2c(N)c(C#N)c3nc4ccccc4nc32)cc1", "activity change, negative = inhibition": "-18.7% (inactive)"},
      {"smiles": "Cc1ccc(S(=O)(=O)N(CC(=O)N2CCc3ccccc3C2)c2cccc(Cl)c2)cc1", "Potency": "14.1 µM (active)"},
      {"smiles": "Cc1ccc(CSCC(=O)N(C)CC(=O)Nc2cccc(F)c2)cc1", "activity change, negative = inhibition": "9.25% (inactive)"},
      {"smiles": "COc1ccc(CS(=O)/C(Cl)=C(/Cl)C(=O)Nc2ccc(OC)nc2)cc1", "note": "(stereo unspecified)", "Potency": "3.98 µM (active)"},
      {"smiles": "O=C(O)c1ccc(N/N=C/c2cn(-c3ccccc3)nc2-c2cccs2)cc1", "Potency": "5.01 µM (active)"},
      {"smiles": "CC(C)Cn1cnc2c1c(=O)n(CC(=O)NN)c(=O)n2Cc1ccccc1", "activity change, negative = inhibition": "8.73% (inactive)"},
      {"smiles": "Cc1ccc(NC(=O)c2oc3ccc(S(=O)(=O)N4CCCCC4)cc3c2C)cc1Cl", "activity change, negative = inhibition": "-5.77% [at 46.1 µM] (inactive)"},
      {"smiles": "COc1ccc(C(=O)NCC(c2ccco2)N2CCc3ccccc32)cc1OC", "note": "(stereo unspecified)", "activity change, negative = inhibition": "-25.8% (inactive)"},
      {"smiles": "CSCCC(NS(=O)(=O)c1ccccc1F)C(=O)N1CC=C(c2ccccc2)CC1", "note": "(stereo unspecified)", "activity change, negative = inhibition": "4.87% (inactive)"},
      {"smiles": "Cn1cc(S(=O)(=O)N2CCCCCC2)cc1C(=O)N1CCN(c2ccc(F)cc2)CC1", "activity change, negative = inhibition": "-19.6% [at 46.1 µM] (inactive)"},
      {"smiles": "COc1ccc(CNC(=O)/C(C#N)=C/c2cccc(OC)c2OC)cc1", "Potency": "3.55 µM (active)"},
      {"smiles": "O=C(O)C(=Cc1ccccc1[N+](=O)[O-])c1ccccc1", "activity change, negative = inhibition": "-6.44% [at 46.1 µM] (inactive)"},
      {"smiles": "COc1ccc(OC)c(Cc2nnc(CCC(=O)NC3CCCC3)o2)c1", "activity change, negative = inhibition": "0.521% (inactive)"},
      {"smiles": "COc1cc2c(cc1OC)C(Cc1cc(OC)c(OC)cc1[N+](=O)[O-])=NCC2", "activity change, negative = inhibition": "-1.16% (inactive)"},
      {"smiles": "Cc1ccc(-c2noc(CCC(N)=O)n2)cc1", "activity change, negative = inhibition": "3.84% (inactive)"},
      {"smiles": "Cc1cc(=O)[nH]c(SCc2ccc(Cl)cc2)n1", "activity change, negative = inhibition": "-0.267% (inactive)"},
      {"smiles": "O=C(Nc1c[nH]c(=O)[nH]c1=O)OCc1ccccc1", "activity change, negative = inhibition": "25% [at 46.1 µM] (inactive)"},
      {"smiles": "O=C(NCCc1ccccc1)c1c[nH]c2ccc(F)cc2c1=O", "activity change, negative = inhibition": "2.46% [at 46.1 µM] (inactive)"},
      {"smiles": "O=C(Nc1ccccc1Cl)/C(Cl)=C(\\Cl)S(=O)c1ccccc1", "note": "(stereo unspecified)", "Potency": "8.91 µM (active)"},
      {"smiles": "O=C(Nc1ccccc1)Oc1cccc2cccnc12", "activity change, negative = inhibition": "0.944% (inactive)"},
      {"smiles": "CCOc1ccc(C(=O)NCC(=O)N2CCCCCCC2)cc1OCC", "activity change, negative = inhibition": "-15.1% (inactive)"},
      {"smiles": "O=C(Nc1ccc2nccnc2c1)c1ccco1", "activity change, negative = inhibition": "24.7% (inactive)"},
      {"smiles": "O=[N+]([O-])c1ccc(N=NNc2ccc([N+](=O)[O-])cc2)cc1", "activity change, negative = inhibition": "-8.18% [at 46.1 µM] (inactive)"},
      {"smiles": "CCc1ccc(NC(=O)CN2CCC(C(=O)c3ccc(OC)cc3)CC2)cc1", "activity change, negative = inhibition": "4.84% [at 46.1 µM] (inactive)"},
      {"smiles": "CCCCN(CC(=O)Nc1cccc(S(=O)(=O)N2CCCC2)c1)Cc1nc2ccccc2c(=O)[nH]1", "activity change, negative = inhibition": "-17.3% (inactive)"},
      {"smiles": "COc1ccc(C/C(N)=N/OC(=O)c2ccco2)cc1OC", "activity change, negative = inhibition": "21.5% (inactive)"},
      {"smiles": "CCOc1nc(-c2ccc(OC)cc2)ccc1-c1noc(-c2cc(OC)c(OC)c(OC)c2)n1", "activity change, negative = inhibition": "3.47% (inactive)"},
      {"smiles": "O=C(COc1ccccc1[N+](=O)[O-])N/N=C/c1ccc[nH]1", "activity change, negative = inhibition": "10.1% (inactive)"},
      {"smiles": "COCC(C)n1c(SCc2ccc(C(=O)OC)o2)nc2ccccc2c1=O", "note": "(stereo unspecified)", "Potency": "10.3 µM (active)"},
      {"smiles": "O=C(Cn1c(-c2cccs2)cc2ccccc21)NCCc1ccc(Cl)cc1", "activity change, negative = inhibition": "8.67% [at 46.1 µM] (inactive)"},
      {"smiles": "COC(=O)c1ccccc1NC(=O)C(Cc1ccccc1)N1Cc2ccccc2C1=O", "note": "(stereo unspecified)", "activity change, negative = inhibition": "-19.6% [at 46.1 µM] (inactive)"},
      {"smiles": "O=C(NCCc1ccc(Cl)cc1)c1ccc2c(c1)N(Cc1ccc(F)cc1)C(=O)CS2", "activity change, negative = inhibition": "0.26% [at 46.1 µM] (inactive)"},
      {"smiles": "NC(=S)N/N=C/c1ccc([N+](=O)[O-])cc1", "activity change, negative = inhibition": "2.75% [at 46.1 µM] (inactive)"},
      {"smiles": "Cc1ccc(C(=O)NCC(=O)OCC(=O)NC2CCCCCCC2)cc1", "activity change, negative = inhibition": "-7.65% [at 46.1 µM] (inactive)"},
      {"smiles": "CCOC(=O)c1c(-c2cccc(C)c2)csc1NC(=O)c1c(-c2ccccc2)noc1C", "Potency": "0.562 µM (active)"},
      {"smiles": "CC(=O)c1ccc(NC(=O)COc2ccccc2-c2nc(-c3ccccc3)no2)cc1", "activity change, negative = inhibition": "3.33% [at 46.1 µM] (inactive)"},
      {"smiles": "Cn1c(C(=O)NCCN2CCc3ccccc3C2)cc2c(=O)[nH]c3ccccc3c21", "Potency": "0.92 µM (active)"},
      {"smiles": "C=CCNC(=O)c1ccc(C)c(Br)c1", "activity change, negative = inhibition": "-4.34% (inactive)"},
      {"smiles": "Cc1c(NC(=S)NCc2ccc(F)cc2)cccc1[N+](=O)[O-]", "activity change, negative = inhibition": "-4.19% (inactive)"},
      {"smiles": "O=C(COC(=O)c1ccc2c(c1)OCCO2)NCc1ccccc1Cl", "activity change, negative = inhibition": "-12.6% [at 46.1 µM] (inactive)"},
      {"smiles": "COc1cccc(N(CC(=O)N2CCc3ccccc3C2)S(C)(=O)=O)c1", "activity change, negative = inhibition": "-7.14% (inactive)"},
      {"smiles": "C/C(=N\\NC(=O)Cc1ccc(F)cc1)c1ccc(F)cc1", "activity change, negative = inhibition": "0.896% (inactive)"},
      {"smiles": "Cc1c(C)c2c(OCC(=O)NCCCO)cc3c(c2oc1=O)CCC(C)(C)O3", "activity change, negative = inhibition": "5.7% [at 46.1 µM] (inactive)"}
    ]}
  ]
}
